Screening data: PubChem, several laboratories
ERa coact inh: ERα–SRC-1 coactivator interaction inhibitors, primary screen, biochemical, TR-FRET, ERα LBD, estradiol-bound | hit rate 1.7% among 86,000 | TR-FRET ER-alpha LBD / SRC-1 peptide | inhibition, % at 25.6 µM; in the data active = inhibition above about 50%;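 also: 0% = receptor plus peptide control and 100% = peptide only without receptor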
ERa SRC1 pot: enhancers of ERα–SRC-1 coactivator binding, primary screen, biochemical, TR-FRET, ERα LBD, low estradiol; hit rate 1.3% among 86,000; TR-FRET ERalpha-LBD/SRC-Cy5 coactivator binding, 2 h; 100 = basal binding, no effect; coactivator binding (% of control), % at 25.6 µM; AID 639, 2007; Estrogen receptor (Homo sapiens), P03372; in the data active = activity above about 200%;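 also: binding measured in presence of low estradiol as agonist stimulus; 0% = peptide alone without receptor and 100% = receptor with peptide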
Candida biofilm: clotrimazole potentiators killing Candida biofilms, primary screen, with clotrimazole, Alamar Blue. inhibition, % at 6 µM. hit rate 0.14% among 85,000. C. albicans biofilm + clotrimazole;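 active = inhibition above 20%; inactive = inhibition below 20%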;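 also: preformed 24 hr biofilms exposed to compound for 48 hr; 0% = biofilm without compound and 100% = blank killed by clotrimazole plus chlorhexidine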
Smad3 FoxH1 inh: Smad3/FoxH1 peptide binding inhibitors, primary screen, biochemical, TR-FRET; Mothers against decapentaplegic homolog 3 (Homo sapiens), P84022; TR-FRET Smad3/Dy647-FoxH1 peptide binding, europium anti-His; inhibition, % at 25 µM; hit rate 0.29% among 88,000; AID 630, 2007;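 active = compounds that reduce the energy-transfer binding signal between the protein and its labelled peptide by more than half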;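 also: 0% = Smad3 plus labelled peptide maximal FRET and 100% = peptide-only background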
Target sequence (P84022 whole entry, looked up): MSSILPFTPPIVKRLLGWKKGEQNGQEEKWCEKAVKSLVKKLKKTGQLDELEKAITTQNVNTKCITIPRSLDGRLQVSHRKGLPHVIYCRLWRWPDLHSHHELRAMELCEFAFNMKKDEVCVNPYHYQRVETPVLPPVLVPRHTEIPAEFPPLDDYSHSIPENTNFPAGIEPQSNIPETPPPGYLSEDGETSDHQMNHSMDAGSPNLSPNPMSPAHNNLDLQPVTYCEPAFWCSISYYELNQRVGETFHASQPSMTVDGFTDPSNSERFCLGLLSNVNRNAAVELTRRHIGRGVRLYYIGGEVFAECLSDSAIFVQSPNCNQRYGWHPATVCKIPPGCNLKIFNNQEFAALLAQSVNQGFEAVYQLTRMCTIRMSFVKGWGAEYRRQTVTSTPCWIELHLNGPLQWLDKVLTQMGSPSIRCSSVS
ERb SRC1 inh: inhibitors of ERβ-SRC1 coactivator interaction, primary screen, biochemical, TR-FRET, ERβ LBD, SRC-1 peptide. Estrogen receptor beta (Homo sapiens), Q92731. TR-FRET ER-beta LBD / SRC1-Cy5 peptide binding; receptor agonist-loaded with 1 µM estradiol. inhibition, % at 25.6 µM. hit rate 1.3% among 86,000. AID 633, 2007;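 active = compounds whose percent inhibition of the receptor-coactivator binding signal exceeds about 50% in the single-dose screen, limit read from the data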;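 also: 0% = receptor plus peptide wells without compound and 100% = peptide-only wells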
FAK blocker: FAK kinase inhibitors, primary screen, biochemical; Focal adhesion kinase 1 (Homo sapiens), Q05397; biochemical FAK kinase activity assay; hit rate 0.84% among 97,000; inhibition, %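 (tested at 7 µM)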; AID 727, 2007; in the data active = inhibition above about 19%;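 also: 0% = DMSO and 100% = reference compound high control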
Active calls of the source: *; . = not tested or not shown; + = active, no number; [ ] = dose if it differs, or a comment. Shown are actives, neighbours in structure and some others; about 3.3% of the full set was active somewhere.

SMILES	ERa coact inh	ERa SRC1 pot	Candida biofilm	Smad3 FoxH1 inh	ERb SRC1 inh	FAK blocker
CCOC(=O)c1ccc(NC(=O)N2CCc3ccccc32)cc1	14	241*[fluorescence artefact?]	4	-4	4	4
Cn1c(SCC(=O)N2CCCCCC2)nc2c([nH]c3ccccc32)c1=O	-18	106	-2	6	-16	0
CCOC(=O)C(NC(=O)c1ccccc1OCC)(Nc1ncccn1)C(F)(F)F (centres undefined)	-7	103	4	-4	-7	8
Cc1cccn2c(=O)c(/C=N/O)c(N3CCCCC3)nc12	11	81	7	3	11	-5
CC(C)Cn1c(-c2ccc(Cl)cc2)cnc1SCC(=O)N1CCOCC1	-1	110	-4	2	-3	2
COc1ccc(OC)c(-c2cc(C(=O)Nc3cc(C)on3)no2)c1	35	245*[fluorescence artefact?]	8	-14	33	6
CC(=O)[C@@]1(N=Nc2ccc(S(N)(=O)=O)cc2)CCOC1=O	.	.	.	52*	.	.
CCN(CC)COC(=S)S	.	.	.	25	.	.
Cc1ccc2oc(-c3ccc(NC(=O)c4cccnc4)cc3)nc2c1	2	248*	5	11	31	6
COc1ccc(C(=O)OCc2cc3cccc(C)c3[nH]c2=O)cc1	21	217*[fluorescence artefact?]	5	-1	32	-20
CC(Sc1ccc(Cl)cc1)C(=O)Nc1ccc(S(=O)(=O)N2CCOCC2)cc1 (centres undefined)	0	108	4	-3	-3	-11
CNc1ccc(Br)cc(C(=O)/C=C/c2cc(OC)ccc2OC)c1=O	71*[fluorescence artefact?]	56	3	2	65*[fluorescence artefact?]	-1
O=C(COc1ccc2ccccc2c1)NCCNC(=O)COc1ccc2ccccc2c1	11	317*[fluorescence artefact?]	4	-20	-4	-15
CCN1CCN(S(=O)(=O)Cc2ccccc2)CC1	-8	110	8	1	-11	-2
c1ccc2c(c1)C(=Nc1ccc(N=C3c4ccccc4-c4ccccc43)cc1)c1ccccc1-2	.	.	.	-5	.	.
COc1cc2c(cc1OC)C(CCN)=NCC2	.	.	.	21	.	.
CCOC(=O)c1c(C)[nH]c(C(=O)CSc2nnnn2-c2ccccc2)c1C	58*[fluorescence artefact?]	205*[fluorescence artefact?]	6	-8	58*[fluorescence artefact?]	.
Cc1cc(C(=O)Nc2ccc(N3CCOCC3)cc2)c2ccccc2n1	3	113	2	2	8	-3
N[C@@H](Cc1ncccn1)C(=O)O	.	.	.	3	.	.
CCc1ccc2[nH]c(=O)c(C3C(C#N)=C(N)Oc4c3ccc3cccnc43)cc2c1 (centres undefined)	80*	76	10	1	50*	-1
N#Cc1c(N)oc(-c2ccc3c(c2)OCO3)c1-c1ccc2c(c1)OCO2	73*	30	6	6	73*	3
COc1ccc(Br)cc1CNC(=O)C1CCCN(c2nc3ccccc3o2)C1 (centres undefined)	64*	102	7	5	28	-1
COc1ccc(-c2nnc(SCC(=O)c3cc(C)n(Cc4cccs4)c3C)o2)cc1	52*[fluorescence artefact?]	303*	4	-46	38	2
NC(N)=NNC(=O)C(=O)O	.	.	.	-9	.	.
COc1ccc(N2CSC3=C(C#N)C(c4cc(OC)c(OC)cc4OC)CC(=O)N3C2)c(OC)c1 (centres undefined)	55*[fluorescence artefact?]	101	6	33	-10	-2
COc1ccc(CCN2C(=O)c3ccncc3C2=O)cc1OC	-8	101	2	-1	-1	-3
Clc1ccc(-c2nnc3sc(-c4ccc(Br)o4)nn23)c(Cl)c1	.	.	.	.	.	-2
COc1ccc(C(=O)CC(Nc2ccc([N+](=O)[O-])cc2)c2ccc(Cl)cc2)cc1 (centres undefined)	.	.	.	.	.	-2
